Screening results: PubChem BioAssay, Broad Institute
This is one part of a sample in which hits are shown more often than they occur.
Tgondii IFNg: T. gondii growth inhibition with IFN-gamma, primary screen, cell-based; Toxoplasma gondii growth in IFN-gamma-treated host cells; stronger effect = lower value; activity change, negative = inhibition, % (test concentration not listed); actives 3.8% (n = 69,000); AID 1259416, 2018; in the data active means activity change below about -70%, passing the limit was not always enough;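 further: host cells are HeLa cells infected with Toxoplasma gondii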
Active calls of the source: *; ! = not active in a repeat.

CC(=O)O[C@@]12CO[C@@H]1C[C@H](O)[C@@]1(C)C(=O)[C@H](O)C3=C(C)[C@@H](O)C[C@@](O)([C@@H](OC(=O)c4ccccc4)[C@H]21)C3(C)C was read as Tgondii IFNg -75.7*!.
C=CCN1CC[C@H]2[C@@H]1CCN2C(=O)c1cc(C)on1 was read as Tgondii IFNg 19.3.
CN(C)c1cc(NCC2CCC3(CNCCOC3)O2)ncn1 (stereo not drawn) was read as Tgondii IFNg inactive.
Screening C=CCN1CC[C@@H]2[C@@H]1CCN2c1cccc(C)n1 returned Tgondii IFNg 2.0.
Screening CNC(=O)[C@H]1CC2CN(C(=O)c3ccno3)CC2N1C(C)C (stereo partly drawn) returned Tgondii IFNg 4.4.
For CC(Cc1ccccc1F)NCCCC(=O)N(C)C (stereo not drawn) the results were Tgondii IFNg 8.1.
Screening C=CC1CN2CCC1CC2[C@@H](OC(=O)c1ccc(OC)cc1)c1ccnc2ccccc12 (stereo partly drawn) returned Tgondii IFNg 0.5.
For CC(C)[C@]12O[C@H]1[C@@H]1O[C@]13[C@]1(O[C@H]1C[C@H]1C4=C(CC[C@@]13C)C(=O)OC4)[C@@H]2O the results were Tgondii IFNg -82.9*.
Fc1cccnc1OC1C2CCC1N(Cc1ccco1)CCO2 (stereo not drawn) was read as Tgondii IFNg 70.5.
`C=CCOC[C@@H]1CC[C@H]2[C@H](CCN2CC2CC2)O1` gave Tgondii IFNg 8.7.
Screening COc1ccc(C[C@H]2NC[C@H](O)[C@H]2OC(C)=O)cc1 returned Tgondii IFNg -75.4*.
`Cc1nc2c(c(=O)[nH]1)C(c1ccc(Cl)cc1)c1c(c3ccccc3oc1=O)O2` (stereo not drawn) gave Tgondii IFNg -24.7.
OC1CC2CCCC(C1)N2Cc1ccccc1 (stereo not drawn) was read as Tgondii IFNg 8.0.
Screening Cc1ccc(C2(CN3C[C@@H]4C[C@@H](C3)c3cccc(=O)n3C4)CCNCC2)nc1 returned Tgondii IFNg 7.0.
`O=C(NCc1ccc2c(c1)OCO2)c1cc2cccnc2n(Cc2ccccc2)c1=O` gave Tgondii IFNg 132.8.
Screening C=CCOC1C2CCC1N(Cc1ccccn1)CCO2 (stereo not drawn) returned Tgondii IFNg -91.6*.
